Rows were chosen to be rich in hits. Some 7.5% of all compounds tested hit in one or more screens of this group.
SMN2 splice up – SMN2 splice variant enhancement; Potency, µM (doses to about 46.1 µM), hits mostly activators; HEK293 SMN2-luciferase splicing reporter, luminescence, 30-36 h; 210,000 tested, 2.8% active; also: nearly all actives have a fitted effect of over 55% in size
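HEK293 cells carry an SMN2 minigene-luciferase reporter in which exon 7 inclusion puts luciferase in frame. Cells were seeded at 2000 cells/well, attached for 10-12 hours, then exposed to compounds for 30-36 hours at 37C before ONE-Glo luminescence.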
FLuc counter – counter-screen for miR-21 project: firefly luciferase inhibitors or activators; 360,000 tested, 6.9% active; AID 588342; Potency, µM (highest dose often 57.5 µM), usual class: inhibitors; purified FLuc, Km substrates, luminescence inhibition; P08659; also: nearly all actives have a fitted effect of over 55% in size
Target sequence (P08659 whole entry, looked up): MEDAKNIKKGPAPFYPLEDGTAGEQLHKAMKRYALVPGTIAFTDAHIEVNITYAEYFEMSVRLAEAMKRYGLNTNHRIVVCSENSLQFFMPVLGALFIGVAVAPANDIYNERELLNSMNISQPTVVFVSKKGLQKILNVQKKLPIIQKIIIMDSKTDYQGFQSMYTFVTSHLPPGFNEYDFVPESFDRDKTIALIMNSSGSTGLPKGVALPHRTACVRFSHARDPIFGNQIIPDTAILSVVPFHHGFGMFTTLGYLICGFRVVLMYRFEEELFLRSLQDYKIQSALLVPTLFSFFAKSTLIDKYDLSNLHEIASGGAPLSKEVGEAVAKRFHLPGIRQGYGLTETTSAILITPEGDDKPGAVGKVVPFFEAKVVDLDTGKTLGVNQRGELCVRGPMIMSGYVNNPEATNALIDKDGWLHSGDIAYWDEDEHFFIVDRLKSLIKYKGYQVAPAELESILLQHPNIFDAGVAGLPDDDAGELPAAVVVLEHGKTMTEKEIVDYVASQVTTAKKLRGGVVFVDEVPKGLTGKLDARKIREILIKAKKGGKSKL
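Purified P. pyralis luciferase (10nM final) with 10uM D-luciferin and 10uM ATP (Km levels) in 50mM Tris acetate pH 7.5, 10mM Mg acetate, 0.01% Tween-20, 0.05% BSA; qHTS 6-point titration, ~60 µM downward; luminescence read.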
Rab9 prom act – activates the Rab9 promoter. Huh7 Rab9 promoter-luciferase reporter, luminescence, 24 h. Potency, µM (series often up to 9.22 µM), most hits filed as activators. 320,000 tested, 2.8% active. AID 485297; also: nearly all actives have a fitted effect of over 60% in size
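Huh7 cells stably carrying a Rab9 promoter-luciferase reporter, 1500 cells per well in OP-MEM I with 10% FBS, treated with compound 24 hours at 37C. Luciferase activity read by luminescence after 10 minutes with Amplite reagent.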
NPC1 prom act – activates the NPC1 promoter; Huh7 NPC1 promoter luciferase reporter, 24 h; Potency, µM (highest dose often 9.22 µM), hits mostly activators; 320,000 tested, 2.4% active; AID 485313; also: nearly all actives have a fitted effect of over 60% in size
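Luminescence from an NPC1 promoter-driven luciferase reporter in stably transfected Huh7 cells was measured after 24 h compound treatment at 37 °C, followed by 10 min ambient incubation with luciferase detection reagent.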
ELG1 genotox – genotoxicity induction in ELG1-luciferase HEK293T cells; 330,000 tested, 1.3% active; Potency, µM (highest dose often 46 µM), usual class: activators; HEK293T ELG1-luciferase reporter, luminescence, 16 h; also: nearly all actives have a fitted effect of over 60% in size
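Genotoxic stress is detected as increased luminescence from luciferase-tagged ELG1 in HEK293T cells, measured with ONE-Glo after a 16 hr treatment at 37 °C.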
A number is an active result; i = inactive; ? = inconclusive; nt = not tested or not shown; [ ] = remark or other dose. Calls follow the shape of the dose curve; as a rule, active = well fitted curve in the direction sought with a large enough effect; inconclusive = small, poorly fitted or top-dose-only effect, or another doubt; inactive = no such curve, though single readings can be large; an effect the other way counts as inactive or inconclusive.

SMILES	SMN2 splice up	FLuc counter	Rab9 prom act	NPC1 prom act	ELG1 genotox
O=S(=O)(c1cccc2nonc12)N1CCCCCC1	nt	i	i	i	i
O=C(Nc1ccc(Cl)cc1C(F)(F)F)C(Sc1cccc[n+]1[O-])c1ccccc1 (configuration not stated)	5.6µM	i	i	i	i
O=C(O)Cn1c(SCc2ccccc2)nc2ccccc21	i	?	i	i	i
Cc1ccc2c3c(cccc13)-c1ccccc1C2=O	?	19µM	i	i	i
CCN(CC)C(=N)/C(C#N)=N/Nc1ccc(C)cc1	nt	9.53µM	2µM	2µM	?
COCCCNC(=O)COC(=O)c1ccc(-c2nc3ccccc3s2)s1	13µM	5.4µM	?	i	i
O=C(O)c1cc(-c2ccco2)nc2ccccc12	i	21µM	i	i	i
CN(C)c1nc(N)c(C(=O)Nc2cccnc2)nc1Cl	11µM	nt	nt	nt	nt
Cc1cc(NC(=O)CSc2cn(CCNC(=O)c3ccccc3)c3ccccc23)no1	i	19µM	i	i	i
Cc1cccc(N=Nc2cnc(N)s2)c1	nt	6µM	3.2µM	3.2µM	?
CCCn1c(C)cc(C(=O)Cn2nnc3ccccc3c2=O)c1C	13µM	4.3µM	0.89µM	1µM	?
Cc1ccc(NCC(=O)N/N=C/c2cccc(Br)c2)cc1	i	i	i	i	i
NC(=O)COC(=O)c1ccc(C(=O)C(=O)c2ccccc2)cc1	i	i	i	i	i
CC(=O)c1ccc(OCc2cc(C(=O)N3CCOCC3)no2)cc1	nt	16.9µM	?	?	?
CCCCN(CCCC)CCCNC(=O)Cn1cc2c(n1)-c1c(oc(C(=O)N3CCCC3)c1C)CC2	nt	i	i	i	i[9.26 µM]
CN(C)c1ccc(-c2c(-c3ccc4c(c3)OCO4)noc2-c2ccsc2)cn1	nt	?	i	i	i
CCCc1cc(N2CCOCC2)n2ncc(-c3ccccc3)c2n1	nt	?	i	i	i
c1ccn2c(c1)nc1c2nc2ccccn21	i	17µM	i	?	?
Cc1cc(O)ccc1Nc1nc(-c2sc(N)nc2C)cs1	i	?	i	i	i
O=C(N/N=C/c1ccccc1C(=O)O)c1cc(-c2ccc3c4c(cccc24)CC3)n[nH]1	i	15µM	i	i	i
CC(=O)NC(Cc1ccccc1)c1ccc2c(c1)OCCCO2 (configuration not stated)	i	?	i	i	i
O=C(Nc1ccc(CN2CCCCC2)cc1)c1cccc(F)c1	i	?	i	i	?
CCC(=NCc1ccccc1)c1c(C(F)(F)F)[nH]n(-c2nc3ccccc3s2)c1=O	i	12µM	i	i	?
COc1cc(/C=N/Nc2ccc(Cl)c(C(=O)O)c2)ccc1OC(=O)c1ccco1	i	?	i	?	i
Cc1cc(=O)oc2cc(OCC(=O)c3ccccc3)ccc12	nt	i	i	i	i
SMILES	SMN2 splice up	FLuc counter	Rab9 prom act	NPC1 prom act	ELG1 genotox
O=C(CSc1nc2ccc(NC(=O)C3CCCCC3)cc2s1)NCC1CCCO1 (configuration not stated)	i	17µM	i	i	i
Cc1ccc(S(=O)(=O)Nc2ccc3nc(-c4cccn4C)[nH]c3c2)cc1	8.9µM	i	i	i	i
CS(=O)(=O)c1ccc(C(=O)Nc2cc(-c3ccccc3)nn2-c2ccccc2)cc1	nt	i	i	i	i
CCSc1nnc(Nc2ccc(C)cc2)s1	?	9.5µM	2.8µM	3.5µM	?
CC(=O)N1CCN(c2ccccc2NC(=O)c2cccc3c(Cl)cccc23)CC1	nt	?	i	i	i
O=C1SC(SCc2ccccc2Cl)=N/C1=C\c1ccc(C(=O)O)cc1	i	21.3µM	i	i	i
O=C(Nc1ccc(F)cc1F)c1ccc2c(c1)OCCO2	nt	4.8µM	0.63µM	0.5µM	?
CC(C)NCc1nnc(-c2ccc(Cl)cc2)o1	nt	i	i	i	i
COc1cc2nc(NC(=O)c3ccccc3)sc(=O)c2cc1OC	nt	i	i	i	i
CCC(NC(=S)NCc1ccc(F)cc1)c1ccc(C)cc1 (configuration not stated)	nt	i	i	i	i
O=C(c1ccco1)N1CCN(c2ccc(N3CCCCC3)nn2)CC1	nt	23.9µM	3.16µM	?	?
COc1ccc(C(=O)Nn2cnc3scc(-c4cccs4)c3c2=O)c(O)c1	13µM	15µM	2.5µM	2.8µM	7.3µM
COc1ccc(/C=C2\SC(=O)N(CCNC(=O)C3CC4C=CC3C4)C2=O)cc1 (configuration not stated)	25µM	6.7µM	0.71µM	2.8µM	?
CC(C)Cc1cc(C(=O)Nc2ccc(F)cc2F)no1	i	11µM	i	i	16µM
COC(=O)CCC(=O)c1oc2ccccc2c1N	i	21µM	i	i	?
